{"source": "the OligoGym collection"}
{"target": "ARF4", "test": "pooled miR-30 sensor sort-seq; sequence = guide strand", "settings": "shRNA"}
{"sequence": "TACCACAAAAATAAGACCCTGG", "sensor-assay potency score (higher = more potent)": 0.855}
{"sequence": "ATCTTGACCACCAACATCCCAT", "sensor-assay potency score (higher = more potent)": -0.565}
{"sequence": "TACTGTGAAACAAATGTTCTTA", "sensor-assay potency score (higher = more potent)": 0.474}
{"sequence": "TTTGTTTGCAAAAAGTAGCAGC", "sensor-assay potency score (higher = more potent)": -0.61}
{"sequence": "TAATTCTATCTTGACCACCAAC", "sensor-assay potency score (higher = more potent)": -1.26}
{"target": "ARHGAP18", "test": "pooled miR-30 sensor sort-seq; sequence = guide strand", "settings": "shRNA"}
{"sequence": "ATTTGTACTCTTATCTTGCTTT", "sensor-assay potency score (higher = more potent)": 0.153}
{"sequence": "TTGCACTCGAATCACTCCCTGA", "sensor-assay potency score (higher = more potent)": -0.442}
{"sequence": "TTGGTTTACAATAAACTTGGGA", "sensor-assay potency score (higher = more potent)": 0.294}
{"sequence": "TTCTCCATAACTTTGATGGTGG", "sensor-assay potency score (higher = more potent)": -0.384}
{"sequence": "TTTGCTTCTAGTTCTTGGCAAA", "sensor-assay potency score (higher = more potent)": -1.24}
{"sequence": "TAAAAACACAATGCTTTCCTGT", "sensor-assay potency score (higher = more potent)": 0.106}
{"sequence": "TTTGACAACAACCACCTCTTGA", "sensor-assay potency score (higher = more potent)": 0.34}
{"sequence": "TTATTTACACTCTTGACTCAGC", "sensor-assay potency score (higher = more potent)": -0.0105}
{"sequence": "TTTATTTACACTCTTGACTCAG", "sensor-assay potency score (higher = more potent)": 0.18}
{"sequence": "TTCTCCTTTCTTGAGAGTCTGG", "sensor-assay potency score (higher = more potent)": -0.587}
{"sequence": "TTCTATCCAATAGTCTTCCATA", "sensor-assay potency score (higher = more potent)": -1.16}
{"sequence": "TTTCTTTTGATTCTCTCTGTTG", "sensor-assay potency score (higher = more potent)": -0.646}
{"target": "ARHGAP21", "test": "pooled miR-30 sensor sort-seq; sequence = guide strand", "settings": "shRNA"}
{"sequence": "TAAACTATCTAATCTTTCTTGT", "sensor-assay potency score (higher = more potent)": 0.258}
{"sequence": "TTGTATATCAATATCAGCCATT", "sensor-assay potency score (higher = more potent)": -0.872}
{"sequence": "TAGACTTCCACTATCTGACTTG", "sensor-assay potency score (higher = more potent)": 0.173}
{"sequence": "TTCTATTGGATAACAAATCTAC", "sensor-assay potency score (higher = more potent)": -0.588}
{"sequence": "TTTAGTATCATTGTGACACTGT", "sensor-assay potency score (higher = more potent)": 0.875}
{"sequence": "TATCTGACTTGAATCTAGCTGA", "sensor-assay potency score (higher = more potent)": 0.41}
{"sequence": "TTGTTGAGTCACTAGTAGCTGA", "sensor-assay potency score (higher = more potent)": -0.152}
{"sequence": "TAAATCTGAAGTACCAGCGTTT", "sensor-assay potency score (higher = more potent)": 0.202}
{"sequence": "TAAACTGCGACACAGATCCCAC", "sensor-assay potency score (higher = more potent)": -0.61}
{"sequence": "TTTCATTGCAAACACACACTGC", "sensor-assay potency score (higher = more potent)": -0.187}
{"sequence": "TTATTTTTTGAGACCTCGCAGG", "sensor-assay potency score (higher = more potent)": -0.693}
{"sequence": "TTAAACTATCTAATCTTTCTTG", "sensor-assay potency score (higher = more potent)": 0.206}
{"target": "ARHGAP30", "test": "pooled miR-30 sensor sort-seq; sequence = guide strand", "settings": "shRNA"}
{"sequence": "TGCACAGCTCTTTAGCACCTGG", "sensor-assay potency score (higher = more potent)": -0.978}
{"sequence": "AAGAGGATCGAGAAGCTCGGGA", "sensor-assay potency score (higher = more potent)": -0.319}
{"sequence": "TTAATCTGGATTTAAAAGGGAC", "sensor-assay potency score (higher = more potent)": -0.482}
{"sequence": "TCTTGCTACACATTGCACTGGG", "sensor-assay potency score (higher = more potent)": 0.852}
{"sequence": "TTGTTGGATTTATCCTCCCTGT", "sensor-assay potency score (higher = more potent)": -0.894}
{"sequence": "TGAATCTTGCTACACATTGCAC", "sensor-assay potency score (higher = more potent)": -1.12}
{"sequence": "TTGTGTCGGAGACAAGTTCAGG", "sensor-assay potency score (higher = more potent)": -1.32}
{"sequence": "TAGAGTTGGGCACTACAGCTGC", "sensor-assay potency score (higher = more potent)": -0.34}
{"sequence": "TTGACCTTCACTAGAGTGGGAC", "sensor-assay potency score (higher = more potent)": -0.00464}
{"sequence": "TTTGGCACAGTCAACCTCCAGG", "sensor-assay potency score (higher = more potent)": -0.36}
{"sequence": "TAGGTCATCATAGGCACTCAGG", "sensor-assay potency score (higher = more potent)": -1.26}
